# D2 PAM-1 – positively modulates the human D2 dopamine receptor allosterically; P14416; HEK293 T-REx D2, calcium flux, EC20 dopamine potentiation; potentiation, % at 10 µM; 340,000 compounds, 0.34% hits;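 active means potentiation over 3 SD above the plate norm, cut at about 30% in these data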; further: 0% is about no effect
# Target sequence (P14416 whole entry, looked up): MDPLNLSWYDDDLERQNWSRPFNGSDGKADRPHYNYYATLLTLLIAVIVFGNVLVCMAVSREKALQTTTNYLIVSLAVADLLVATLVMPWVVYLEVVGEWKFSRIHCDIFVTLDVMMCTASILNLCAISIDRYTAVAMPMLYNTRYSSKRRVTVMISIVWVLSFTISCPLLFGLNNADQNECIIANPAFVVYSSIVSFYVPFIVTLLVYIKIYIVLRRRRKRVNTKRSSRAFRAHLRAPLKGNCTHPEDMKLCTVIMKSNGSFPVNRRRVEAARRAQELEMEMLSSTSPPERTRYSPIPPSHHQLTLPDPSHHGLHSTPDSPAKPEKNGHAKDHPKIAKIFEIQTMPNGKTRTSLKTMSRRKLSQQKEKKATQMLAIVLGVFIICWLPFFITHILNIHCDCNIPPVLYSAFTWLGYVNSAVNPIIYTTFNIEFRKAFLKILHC
#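 Tetracycline-induced Hek293 Trex D2 cells, force-coupled to calcium, loaded with no-wash calcium dye. Compound added with 180 s kinetic read for agonism, then EC20 dopamine and a further 180 s read for potentiation.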
# D2 PAM-2 – positive allosteric modulators of human D2 dopamine receptor; DiscoveRx D2 beta-arrestin cells, luminescence, 90 min; 100% = 57 uM dopamine signal; potentiation, % (concentration not given with the values); P14416; 360,000 compounds, 0.23% hits; in the data active means potentiation above about 50%; inconclusive means mostly about 30% to 49%
#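 PathHunter D2 cells, attached overnight at 37 deg C, received compound in DMSO plus dopamine at EC20 (50 nM final) for 90 min at 37 deg C. Beta-arrestin recruitment was read as luminescence after 1 h with detection reagent at ambient temperature.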
# D2 antagonist – D2 dopamine receptor (human) antagonism; HEK293 TREx D2 cells, calcium flux, dopamine EC80; inhibition, % at 10 µM; 340,000 compounds, 2% hits; AID 485344; in the data active means inhibition above about 30%; inactive means below that, where a call was filed; further: 0% is about no effect
#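 Compounds are added to dye-loaded, induced HEK293 T-REx cells coupled to calcium release via D2; after a 3 min kinetic read an EC80 dopamine stimulus is given and fluorescence is recorded for 3 more min.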
# D2 ag-1 – D2 dopamine receptor (human) agonism; P14416; HEK293 T-REx D2 cells, calcium flux agonist mode; activation, % at 2 µM; 340,000 compounds, 0.53% hits; AID 485358;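 active means activation over 3 SD above normal in the single-dose calcium agonist read, cut at about 30% in these data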; further: 0% is about no effect
#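 In this primary screen, compounds producing a positive calcium signal within 180 s of addition to tetracycline-induced, force-coupled HEK293 Trex D2 cells are flagged; cells are dye-loaded with a no-wash calcium kit beforehand.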
# D2 ag-2 – agonists of human D2 dopamine receptor (beta-arrestin) | DiscoveRx PathHunter D2 beta-arrestin, luminescence, 90 min; 100% = 57 uM dopamine signal | 360,000 compounds, 0.084% hits | P14416 | AID 624465 | activation, % (concentration not given with the values); in the data active means activation above about 40%; inconclusive means between about 15% and that limit
#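 Agonist mode: compounds alone added to overnight-plated D2 PathHunter cells for 90 min at 37 C, with 57 uM final dopamine (EC100) defining full response. Beta-arrestin recruitment detected by chemiluminescent reagent, read after 1 h at ambient temperature.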
# * hit, by the source's call; ? = inconclusive; · = no result shown. Only some compounds are listed: those with a hit (about 2.4% of all), similar ones and a draw of the others.
SMILES,D2 PAM-1,D2 PAM-2,D2 antagonist,D2 ag-1,D2 ag-2
COc1cccc(C2C(C(=O)Nc3cccnc3)=C(C)Nc3nc(SCc4ccccc4)nn32)c1 (stereo not drawn),·,·,·,0,·
COc1ccc(C(=O)NCCc2cnc[nH]2)cc1OC,19,-18,35*,-1,-8
O=C(N/N=C/c1cccc2ccccc12)c1cccnc1,0,-18,37*,0,-3
Cc1ccc(S(=O)(=O)c2cn(Cc3ccccc3)c3cc(N4CCCC4)c(F)cc3c2=O)cc1,4,·,·,-1,·
Cc1cnc(C(=O)OCC(=O)NC(C)CCc2ccccc2)cn1 (stereo not drawn),15,-1,34*,0,3
COc1ccc(Br)cc1CNc1ccc(O)cc1,·,55*,13,-1,10
CCOc1ccc(CN2CCCC(CO)(Cc3ccc(F)cc3)C2)cc1 (stereo not drawn),-18,-21,68*,0,-1
COc1ccc(-c2cc3ccccc3oc2=O)cc1NC(=O)c1ccc(Br)o1,-8,-14,-6,1,-6
CCN(CC)CCCNC(=O)c1cnc(SC)nc1-c1ccccc1,-1,·,·,0,·
Cc1ccccc1NC(=O)c1ccc(Cn2cc([N+](=O)[O-])cn2)o1,-2,0,32*,0,-6
Cc1csc(NC(=O)C2CC(=O)N(c3ccc(C)c(C)c3)C2)n1 (stereo not drawn),-9,5,51*,1,-5
Oc1cc2c(cc1CN1CCc3ccccc3C1)OCO2,-17,-21,33*,0,0
CC(C)c1ccc(NC(=O)c2ccc(NC(=O)CCS(=O)(=O)c3cccs3)cc2)cc1,-3,·,·,1,·
COc1ccc(COCC(O)CN(Cc2ccccc2)C(C)C)cc1OC (stereo not drawn),-3,-6,31*,1,0
O=C(CCc1nc(-c2ccccc2)no1)NCc1ccco1,13,-2,9,0,-2
CCN(C(=O)Cn1cnc2onc(-c3ccc(F)cc3)c2c1=O)c1ccc(OC)cc1,-3,·,·,1,·
CC(=O)COC(=O)C1CCN(S(=O)(=O)c2cc([N+](=O)[O-])ccc2Cl)CC1,-3,14,-9,0,-2
O=S(=O)(Nc1cccc2ccccc12)c1cccs1,-2,1,-17,0,91*
CCN1CCN(c2nc(Nc3ccc(OC)cc3)nc(N)c2[N+](=O)[O-])CC1,-10,-22,41*,-1,0
OC1CCN(C(=S)NCCc2ccccc2)CC1,0,-4,2,0,0
Nc1nc(CN2CCN(Cc3ccccc3)CC2)nc(N2CCCc3ccccc32)n1,-23,-6,63*,0,-2
CC(CNc1ccccc1O)C(=O)O (stereo not drawn),5,68*,-1,0,?
Cc1ccc(CNC(=O)c2cc(C3CC3)nc3c2cnn3C(C)C)cc1,-37,-43,39*,-1,2
COc1ccc(NC(=O)c2cc(-c3ccccc3Cl)on2)cc1,-13,-50,4,1,-5
COc1ccccc1CNC1CCN(Cc2ccccc2)CC1,·,-14,·,·,-4
SMILES,D2 PAM-1,D2 PAM-2,D2 antagonist,D2 ag-1,D2 ag-2
N/C(=N\OC(=O)c1ccco1)c1ccccc1,7,?,-7,0,9
O=C(CCCC(=O)OCC(=O)c1ccc(Cl)cc1Cl)Nc1cc(C(F)(F)F)ccc1Cl,-11,-40,19,1,-11
Cc1ccc(S(=O)(=O)c2nnn3c2nc(NCCCN2CCCC2=O)c2ccccc23)cc1C,-23,-22,4,0,-3
COc1ccc2c(c1)c(C(O)CN1CCC(Cc3ccccc3)CC1)c(C)n2C (stereo not drawn),-26,-19,51*,0,-2
Cc1ccc(/C=C/c2onc(C)c2S(=O)(=O)N2CCC(C(=O)N3CCOc4ccc(C)cc43)CC2)cc1,-1,·,·,2,·
COCCNC(=O)C(=O)Nc1ccc2nc3n(c(=O)c2c1)CCCCC3,-2,·,·,0,·
COc1ccc2c3c(cccc13)N(C)N=C2C,8,56*,-1,0,7
Cc1ccc(-c2nc(S(=O)(=O)c3ccc(F)cc3)c(SCC(=O)NCC3CCCO3)o2)cc1 (stereo not drawn),36*,-3,-7,1,0
COc1ccc([N+](=O)[O-])cc1NC(=O)C(C)OC(=O)CN1C(=O)C2CC=CCC2C1=O (stereo not drawn),-11,-2,-11,0,-1
CC(=O)c1ccc(NC(=S)N2CCC(Cc3ccccc3)CC2)cc1,-6,-12,32*,-1,-3
Cc1cc(C)n(CC(=O)c2ccc(Cl)cc2)n1,39*,2,12,0,4
CCCCOc1ccc(C(=O)Oc2cc(C)[nH]c(=O)c2[N+](=O)[O-])cc1,-2,-1,77*,0,-6
COC(=O)c1ccc(NC(=O)CN(c2cccc(C(F)(F)F)c2)S(C)(=O)=O)cc1,4,·,·,-2,·
CCc1cccc(-n2nnc(-c3nsc(NC(=O)c4cccc(OC)c4)n3)c2C)c1,-3,·,·,1,·
CCc1ccccc1NC(=O)N1CCN(c2nnc(C)c3c(C)n(-c4ccccc4)nc23)CC1,-2,·,·,0,·
CC1(C)CCN2CCC(C)(C)c3c(O)ccc1c32,4,2,-2,34*,4
COCCCNC(=O)C1CCN(S(=O)(=O)c2c(C)noc2/C=C\c2ccc(OC)cc2)CC1,-2,-26,9,1,0
Cc1cccc(C(=O)O[C@H]2[C@H](C)NS(=O)(=O)[C@H]3CC4C=C[C@]23O4)c1,·,-10,·,·,-3
Cn1nnc(NC(=O)CSc2nnnn2-c2ccc(F)cc2)n1,·,-3,·,·,0
CCCCn1c(N)c(N(CCC(C)C)C(=O)c2cccc(S(=O)(=O)N3CCN(C)CC3)c2)c(=O)[nH]c1=O,-5,-15,34*,0,-5
O=C(CS(=O)(=O)c1cccc2nsnc12)Nc1ccc(F)cc1F,20,·,·,·,·
CCC(C(=O)N1CCN(c2cc(Cl)ccc2C)CC1)n1nc(C)c2sc3ccccc3c2c1=O (stereo not drawn),-1,·,·,-1,·
O=[N+]([O-])c1nn(-c2ccc3c(c2)OCCO3)n(O)c1=NCCCO,0,73*,4,0,?
S=C(Nc1ccc(Oc2ccccc2)cc1)N(CCCN1CCOCC1)Cc1ccccn1,-27,-5,-20,3,-3

# Compound activity deposited in PubChem by National Center for Advancing Translational Sciences (NCATS).
